Only a selection was taken, and hits are over-represented in it overall.
FECH inh: human FECH heme synthesis enzyme inhibition; P22830; purified FECH, Ni-mesoporphyrin absorbance 550 nm; calls only at 10 µM (by protocol); 20,000 compounds, 3.3% hits; AID 1671448;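 active = enzyme reaction rate more than 3 SD below the solvent-only control wells on the same plate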;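 note: lower slope than DMSO wells means FECH inhibition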
Target sequence (P22830 whole entry, looked up): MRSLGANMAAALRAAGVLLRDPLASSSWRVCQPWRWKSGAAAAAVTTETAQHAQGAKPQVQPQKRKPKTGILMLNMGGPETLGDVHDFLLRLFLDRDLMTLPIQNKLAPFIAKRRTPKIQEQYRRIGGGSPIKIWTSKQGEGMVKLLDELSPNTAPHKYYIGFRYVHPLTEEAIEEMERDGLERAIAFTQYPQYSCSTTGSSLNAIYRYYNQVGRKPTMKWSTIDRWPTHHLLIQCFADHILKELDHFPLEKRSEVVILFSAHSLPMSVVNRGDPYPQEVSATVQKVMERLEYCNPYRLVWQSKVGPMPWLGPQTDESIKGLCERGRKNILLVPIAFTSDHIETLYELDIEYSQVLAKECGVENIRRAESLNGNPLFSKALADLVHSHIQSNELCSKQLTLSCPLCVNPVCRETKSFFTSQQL
Each line names hits and unclear results; the compound was inactive in the other large screens.

Cc1ccc(C2=CC(c3ccc(Cl)cc3)n3nc(NC(=O)c4ccco4)nc3N2)cc1 (centres undefined)	FECH inh active
Cc1ccc(NC(=O)CN2CCN(Cc3ccc(F)cc3)S2(=O)=O)c(C)c1	none
COc1ccc(NC(=O)CN2CCN(Cc3ccc(C)cc3)S2(=O)=O)cc1	none
CCc1ccc(NCc2cc(=O)n3[nH]c(NCc4ccc(OC)cc4)nc3n2)cc1	none
CC(C)c1nc(CNc2nccc(CCC(F)(F)F)n2)cs1	none
CCOc1ccc(NCc2cc(=O)n3[nH]c(-c4ccc(C(C)(C)C)cc4)nc3n2)cc1	FECH inh active
COc1ccccc1NCc1cc(=O)n2[nH]c(NCc3ccccc3)nc2n1	none
Cc1cc(NC(=O)C(C)C)n(-c2ncnc3c2cnn3-c2cccc(Cl)c2)n1	none
Cc1cnc(CNC(=O)c2cccc(NCc3ccccn3)c2C)cn1	none
Cc1cccc(CN2CCN(CC(=O)Nc3cc(C)ccc3C)S2(=O)=O)c1	FECH inh active
CCc1ccc2c(c1)-c1ccccc1S(=O)(=O)N2CC(=O)N1CCN(CC)CC1	FECH inh active
CCc1cc(=O)[nH]c(SCc2nc(-c3ccccc3OC)oc2C)n1	none
CCCc1c(C)nc2ncnn2c1Sc1ccc(NS(=O)(=O)c2cccc(Cl)c2)cc1	none
Cc1ccc(C2=CC(c3ccc(Cl)cc3)n3nc(NC(=O)c4ccccc4)nc3N2)cc1 (centres undefined)	FECH inh active
CCCC(=O)Nc1cccc(C(=O)N(C)CC(C)N2CCOCC2)c1 (centres undefined)	none
COc1ccc(Nc2c(-c3ccc4c(c3)CCCC4)c(=O)c2=O)cc1	none
CCCc1cnc(C)nc1-c1cccc(NC(C)=O)c1	FECH inh active
O=C(CN1c2ccc(Br)cc2-c2ccccc2S1(=O)=O)Nc1cccnc1	FECH inh active
COc1ccccc1CNc1nc2nc(CN3CCN(c4ccccc4)CC3)cc(=O)n2[nH]1	none
CCOc1ccccc1NC(=O)CN1CCCN(Cc2ccc(OC)cc2)S1(=O)=O	none
COc1ccc(-c2nc(C)cc(C)c2C(N)=O)c2ccc(C)nc12	none
Cc1cccc(CN2CCCN(CC(=O)NC3CCCC3)S2(=O)=O)c1	none
Cc1ccc(NC(=O)CN2CCN(Cc3ccc(F)cc3)S2(=O)=O)cc1C	none
CCOc1ccccc1NCc1cc(=O)n2[nH]c(NCc3ccccc3)nc2n1	none
Cc1cc(C)cc(C(=O)Nc2cc(C)nn2-c2ncnc3c2cnn3-c2ccc(Cl)cc2)c1	none
COc1ccc(NC(=O)CN2CCCN(Cc3ccccc3)S2(=O)=O)cc1Cl	none
Cc1ccc(CN2CCN(CC(=O)Nc3cc(C)cc(C)c3)S2(=O)=O)cc1	none
COc1ccc(-c2noc(C3CC(C(C)C)=NO3)n2)c(OC)c1 (centres undefined)	none
Cc1[nH]c2ccc(Cl)cc2c1CCNc1ncnc2c1CCNC2	none
O=C(Nc1ccnn1C1CCN(c2ncccn2)CC1)c1ccc2c(c1)OCO2	none
Cc1ccc(C(NC(=O)CCn2c(C)cc(C)nc2=O)c2ccncc2)cc1 (centres undefined)	none
Cc1ccc(C(C(=O)NCc2ccc(-c3noc(C)n3)cc2)N(C)C)cc1 (centres undefined)	none
CC(CC1=CCCN(CC(N)=O)C1)NC(=O)/C=C/c1ccccc1 (centres undefined)	none
COC(C)c1cccc(-c2ncccc2Cl)c1 (centres undefined)	none
CC(=O)N1c2ccc(S(=O)(=O)N3CCCCC3)cc2CC1C(=O)Nc1ccncc1 (centres undefined)	none
NC(=O)C1CCN(C(=O)CN2c3ccc(Br)cc3-c3ccccc3S2(=O)=O)CC1	none
Cc1ccc(Nc2cc(C)nc(Nc3ccc(NC(=O)c4ccc(F)cc4)cc3)n2)cc1	none
COc1ccccc1NC(=O)CN1CCCN(Cc2cccc(F)c2)S1(=O)=O	none
Cc1cc(C)c(CN2CCCN(Cc3ccccc3)S2(=O)=O)c(C)c1	FECH inh active
Cn1c(=O)c(C(=O)NCc2ccc3c(c2)OCO3)nc2ccccc21	none
O=C1CCc2cc(S(=O)(=O)N3C[C@@H]4[C@H](C3)[C@H]3CC[C@@H]4O3)ccc2N1	none
O=C(c1ccc(O)cn1)N1CCc2[nH]nc(-c3ccc(-c4ccccc4)cc3)c2C1	none
COC(=O)[C@H]1C[C@@H](O)CCN1CC=C(C)C	none
O=C(Nc1nc2n(n1)C(c1ccc(F)cc1)C=C(c1ccc(Cl)cc1)N2)c1ccco1 (centres undefined)	none
O=C1CCS(=O)(=O)N1c1ccc(S(=O)(=O)NCc2ccc(Cl)cc2)cc1	none
CN1CCCn2nc(C(=O)NC3COC4(CCCC4)C3)cc2C1 (centres undefined)	none
COc1ccc(OC)c(Nc2nc(N(C)CCO)nc3c2cnn3-c2ccccc2)c1	none
Cc1cc(CN2CCC(CNC(=O)c3nccc4ccccc34)C2)n[nH]1 (centres undefined)	none
CCc1ccccc1-c1c(-c2ccccc2)ncn1CC[C@@H](C)CO	none
O=C(CN1C(=O)C2CCCCN2C(=O)c2ccccc21)N1CCN(Cc2ccccc2)CC1 (centres undefined)	none
COc1cc(OC)c(NC(=O)CN2CCN(Cc3ccccc3F)S2(=O)=O)cc1Cl	none
CCOc1ccc(NC(=O)c2cc(-c3ccc(OC)c(S(N)(=O)=O)c3)n[nH]2)cc1	none
O=C(CN1CCCN(Cc2cccc(Cl)c2)S1(=O)=O)Nc1ccccc1	none
Cc1ccc(CN2CCCN(CC(=O)Nc3c(C)cc(C)cc3C)S2(=O)=O)cc1	FECH inh active
COc1ccc(CC(=O)Nc2cc(N3CCCS3(=O)=O)ccc2C)cc1OC	none
COc1nc2c(cc1CNC(=O)CN1CCCC1)C(=O)N(C1CCCC1)C2	none
COCCn1c(CCCC(=O)NCCN(C)C)nc2cccnc21	none
Cc1cccc(CN2CCCN(CC(=O)Nc3cc(C)ccc3C)S2(=O)=O)c1	none
Cc1c(Cl)cccc1NCc1nc2nc(C(C)C)cc(=O)n2[nH]1	FECH inh active
CCC(C)NC(=O)C1CCN(c2ccc(-c3ccc(C)cc3)nn2)CC1 (centres undefined)	none
O=C(NCCN1CCCOC1=O)C1CCN(Cc2ccco2)CC1	none
O=C(NCc1cc(=O)[nH]cn1)c1cccc2ccnn12	none
CCn1c(=O)n(Cc2cccc(OC)c2)c(=O)c2cnc(-c3ccc(OC)cc3)nc21	none
Cc1ccc(-n2ncc3c(-n4nc(C)cc4NC(=O)C4CCCC4)ncnc32)c(C)c1	FECH inh active
COc1ccc(Cn2c(CNC(=O)c3ccco3)nc3cccnc32)cc1	none
Cc1ccc(CN(C(=O)c2ccc(=O)[nH]c2)C2CCCC2)s1	none
COCCNC(=O)C1(C)Cn2c(cc3ccsc32)C(=O)N1Cc1ccccc1C (centres undefined)	FECH inh active
Cc1ccc(-n2ncc3c(-n4nc(C)cc4NC(=O)CCC4CCCC4)ncnc32)c(C)c1	none
Cc1cccc(CN2CCCN(CC(=O)Nc3c(C)cc(C)cc3C)S2(=O)=O)c1	FECH inh active
COCCNC(=O)C1(C)Cn2c(cc3ccsc32)C(=O)N1Cc1ccccc1 (centres undefined)	none
CCCc1cc(=O)n2[nH]c(CNc3c(C)cccc3C)nc2n1	none
CN1C(=O)c2ccccc2Sc2cc(-c3noc(COc4ccc(F)cc4)n3)ccc21	none
COc1cccc(NCc2cc(=O)n3[nH]c(NCc4ccccc4Cl)nc3n2)c1	FECH inh active
CC(C)C(=O)Nc1nc2n(n1)C(c1ccc(Cl)cc1)C=C(c1ccc(Cl)cc1)N2 (centres undefined)	none
NS(=O)(=O)c1ccc(CN2Cc3ncccc3C2=O)cc1	none
CCc1c(C)nc2ncnn2c1Sc1ccc(NC(=O)NCc2cccc(OC)c2)cc1	none
COc1ccc(NC(=O)CN2CCCN(Cc3ccccc3)S2(=O)=O)c(OC)c1	none
Cc1cccnc1-n1cnc2ccccc21	none
Cc1cccc(C(C(=O)N2CCC3(CC2)CNC(=O)O3)N(C)C)c1 (centres undefined)	none
COc1cccc(C(=O)Nc2cc(C)nn2-c2ncnc3c2cnn3-c2cccc(C)c2C)c1	none
